The values below come from PubChem BioAssay AID504462 (Sanford-Burnham Center for Chemical Genomics, 2011).

Among all 340,000 compounds or so, about 1,700 (0.5%) were called active. The sample holds actives, similar compounds and a random draw of the others, so the mix is not that of the screen. Rule as the data show it: active = inhibition above about 40%; inactive = the rest.

This test deals with Cysteine protease ATG4B (Homo sapiens) (UniProt Q9Y4P1). As to the kind of experiment: ATG4B protease inhibitors, primary screen, biochemical, fluorescence, uHTS (AID 504462). To be noted: ATG4B cleavage of LC3-PLA2, NBD-HPC fluorescence, 1 h; at 8.33 µM; hits give high values.
Sequence of Cysteine protease ATG4B (Homo sapiens) (Q9Y4P1 whole entry, looked up): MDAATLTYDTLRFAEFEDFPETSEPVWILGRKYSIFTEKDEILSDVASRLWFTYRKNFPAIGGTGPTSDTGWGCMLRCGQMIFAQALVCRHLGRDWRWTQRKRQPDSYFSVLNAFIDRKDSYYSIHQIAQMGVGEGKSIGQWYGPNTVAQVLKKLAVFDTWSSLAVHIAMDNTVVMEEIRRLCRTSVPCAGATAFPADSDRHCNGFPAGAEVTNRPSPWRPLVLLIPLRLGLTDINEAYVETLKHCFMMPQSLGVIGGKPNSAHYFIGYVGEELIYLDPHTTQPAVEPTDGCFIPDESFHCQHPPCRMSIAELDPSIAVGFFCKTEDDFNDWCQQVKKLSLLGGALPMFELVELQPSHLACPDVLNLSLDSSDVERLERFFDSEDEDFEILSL
One may read the inhibition as the change of the read-out against control, counted positive when it falls. Regarding `CC(=O)N1CCN(C(=O)c2cc(-c3ccc(Cl)s3)nc3ccccc23)CC1`, the inhibition was 2% (inactive).

As for `C[C@@H]1ON(C)[C@H]2C[C@H]3c4cc(N5CCN(C)CC5)ccc4CCN3C(=O)[C@@H]12`, the inhibition is -6.52% (inactive). For the compound `Cc1c(/C=N\NC(=O)c2cc3ccccc3o2)c2ccccc2n1C`, the inhibition was -15.2% (inactive). Turning to `O=C(OCc1cc(Cl)ccc1OC(F)F)c1cccnc1`, the inhibition is -2.74% (inactive). With `Cc1ccc(NC(=S)NCCc2ccc(Cl)cc2)c(C)c1`, the inhibition was 5.82% (inactive). Then `COc1ccc(NS(=O)(=O)c2cc(NC(=O)COc3ccccc3F)ccc2OC)cc1`, with -14.9% (inactive). Next, `O=C(Nc1ccccc1Cl)N1CCN(c2ccc3nncn3n2)CC1`: -9.87% (inactive); `CC(C(=O)NCCc1ccc(S(N)(=O)=O)cc1)N1C(=O)CC(C)(C)Sc2ccccc21` (stereo unspecified): 1.71% (inactive); `Cn1c(SCC(=O)N/N=C/c2ccc(O)c(O)c2)nc2ccccc21`: -12.3% (inactive). In the case of `O=C(COC(=O)c1ccc2c(c1)OCCO2)NCc1ccccc1Cl`, the inhibition is 22.8% (inactive). `O=C(c1ccco1)N1CCN(CC(=O)N(C2CCCCC2)C2CCS(=O)(=O)C2)CC1` (stereo unspecified): the inhibition is 0.94% (inactive). `CC1CN(Cc2ccccc2)C(=S)NC1=O` (stereo unspecified): the inhibition is -11% (inactive).

Regarding `Cc1cccc(OCCC(=O)OCc2csc(CC(=O)Nc3ccccc3C)n2)c1`, the inhibition is -6.31% (inactive). On to `CC(Oc1ccc(F)cc1)C(=O)Nc1cc(S(=O)(=O)N2CCOCC2)ccc1N1CCN(C)CC1` (stereo unspecified), for which the inhibition was -5.35% (inactive). Regarding `O=C(COC(=O)Cn1[nH]c(=O)c2ccccc2c1=O)Nc1c(Cl)cccc1C(F)(F)F`, the inhibition was 1.19% (inactive). On to `Cc1c(Cl)cccc1NC(=O)Nc1ccc(C(=O)N2CCCC2)cc1`, for which the inhibition was 40.6% (active).

For `Cc1cccc(NC(=S)NCCc2ccc(Cl)cc2)c1C`, the inhibition is 48.4% (active).

As to `CC(Sc1nnc(-c2ccccc2F)n1C1CC1)C(N)=O` (stereo unspecified), the inhibition is -8.94% (inactive). As for `CCCCN(C1CCS(=O)(=O)C1)S(=O)(=O)c1ccc(C(C)C)cc1` (stereo unspecified), the inhibition is 6.86% (inactive). Turning to `CCn1c(SCC(=O)N/N=C/C=C/c2ccccc2[N+](=O)[O-])nnc1-c1ccccc1`, the inhibition is 1.16% (inactive). Regarding `CC1CCN(C(=O)c2ccc(CSc3ccc(Cl)cc3)cc2)CC1`, the inhibition was 44% (active). Turning to `COCCN1C=C2C(=O)C(C)(OC(=O)C3CCCC3)C(=O)C=C2C=C1c1ccsc1` (stereo unspecified), the inhibition was 2.63% (inactive). For `CN(c1ccccc1)S(=O)(=O)c1cccc(NC(=O)Cc2ccc(Cl)cc2)c1`, the inhibition is -14.9% (inactive). For the compound `Cc1ccc(OCCOc2cccc(/C=N/NC(N)=O)c2)cc1`, the inhibition was -2.28% (inactive). With `COc1cccc(CNc2nc(C(F)(F)F)nc3ccccc23)c1`, the inhibition is 49% (active). In the case of `O=C(O)C1=NN(c2c(F)c(F)cc(F)c2F)C(=O)CC1`, the inhibition was -1.19% (inactive). Take `Cc1ccc(CCC(=O)Nc2ncc(Cc3cc(Cl)ccc3Cl)s2)o1`: the inhibition was 0.02% (inactive). On to `COc1ccc(NCCc2ccccn2)cc1`, for which the inhibition was -5.58% (inactive). Then `O=C(c1ccc(Cl)c([N+](=O)[O-])c1)N1CCN(c2ccccc2)CC1`, with -2.12% (inactive).

Consider `CC1(C)Cc2cccc(OCC(=O)Nc3nccs3)c2O1`, for which the inhibition is -9.2% (inactive). Take `O=C(c1cnn(-c2ccc(Cl)cc2)c1)c1ccccc1O`: the inhibition is 14.8% (inactive).

For the compound `Cn1cc(Cl)c(C(=O)NNC(=S)Nc2cccc(Cl)c2)n1`, the inhibition is -0.09% (inactive). In the case of `COc1ccc(Br)cc1C(=O)NC(=S)Nc1cc(-c2nc3ccccc3[nH]2)ccc1C`, the inhibition is 65% (active). In the case of `COc1cccc(NC(=O)NCc2ccc(F)cc2)c1`, the inhibition is 46.2% (active).

As for `Cc1ccc(/C=C/C(=O)O)cc1S(=O)(=O)N1CCC(Cc2ccccc2)CC1`, the inhibition is 3.43% (inactive).

As for `CC1=C/C(=N\OS(=O)(=O)c2ccccc2)C=CC1=O`, the inhibition is -2.58% (inactive). `CCC1OC(c2ccc([N+](=O)[O-])cc2)=Nc2ccccc21` (stereo unspecified): the inhibition is -2.62% (inactive). Turning to `Cc1nc(SCC(=O)N2CC(=O)Nc3ccccc32)c2c(C)c(C)sc2n1`, the inhibition is 26.7% (inactive). On to `C#CCOc1ccc(/C=C2/C(=O)NN(c3ccccc3)C2=O)cc1OC`, for which the inhibition was 3.6% (inactive). As for `CCN1CCCC1CNC(=O)Cn1cnc2ccc(S(=O)(=O)N3CCC(C)CC3)cc2c1=O` (stereo unspecified), the inhibition is -2.67% (inactive). `Cc1ccc(CNC(=O)c2ccccc2CCc2ccccc2)cc1`: the inhibition was 46.1% (active). As for `Cc1ccc(NNC(=O)C2CCC2)cc1C`, the inhibition is -8.25% (inactive).

For the compound `O=C(O)C1C2C=CC(C2)C1C(=O)NCc1ccccc1` (stereo unspecified), the inhibition is 1.32% (inactive). Turning to `CCn1c(Cc2ccc(OC)cc2)nnc1SCC(=O)Nc1ccc(N2CCOCC2)cc1`, the inhibition is -5.02% (inactive).

Take `COC(=O)c1c(NC(=O)c2c(Cl)cnn2C)sc(C)c1C`: the inhibition was -7.14% (inactive). Then `CC1(OC(=O)C2CCCC2)C(=O)C=C2C=C(c3ccc(C#N)cc3)OC=C2C1=O` (stereo unspecified), with 45.7% (active); and `O=C(CCN1CCN(c2ccccc2)CC1)NNC(=S)Nc1ccccc1`, with -1.44% (inactive); and `O=C(CN1CCOCC1)Nc1c(-c2ccccc2)c2cc(Br)ccc2[nH]c1=O`, with 3.52% (inactive). With `COc1ccc(/C=C2\SC(=O)N(CCC(=O)NC3CCS(=O)(=O)C3)C2=O)cc1` (stereo unspecified), the inhibition was 5.85% (inactive). On to `CCN=C1SC(CC(=O)Nc2ccc(C)cc2)C(=O)N1CC` (stereo unspecified), for which the inhibition is -0.27% (inactive). Regarding `C#CCOCCOCCOCCNc1nc(N2CCN(C(=O)CCCCCCCCCCNC(=O)[C@H]([C@@H](C)CC)n3cc(CCCCN=C(N)N)nn3)CC2)nc(N2CCN(C(=O)CCCCCCCCCCNC(=O)[C@H](CO)n3cc(CCCSC)nn3)CC2)n1`, the inhibition is 41.9% (active).

On to `S=C(NCc1ccc2c(c1)OCO2)NCc1ccco1`, for which the inhibition was 7% (inactive). Then `NC(=O)CSc1nnc(NC(=O)c2ccc3ccccc3c2)s1`, with 5.71% (inactive).

As for `Cc1ccc(C)c(-n2cc(CN3CCN(C(=O)c4ncn[nH]4)CC3)c(-c3ccccc3)n2)c1`, the inhibition was 2.98% (inactive). Turning to `COc1ccc(OC)c2c(N)c(C#N)c(C(F)(F)C(F)(F)F)nc12`, the inhibition is 3.2% (inactive). Next, `CCCc1[nH]nc2c1C(c1ccc(OC(=O)c3ccco3)cc1)C(C#N)=C(N)O2` (stereo unspecified): 69.2% (active); `OC(CNCc1ccc(Cl)c(Cl)c1)c1ccccc1` (stereo unspecified): 40% (inactive); `C=CCN1C=C2C(=O)C(C)(OC(=O)CCc3ccccc3)C(=O)C=C2C=C1c1ccc(C#N)cc1` (stereo unspecified): -3.06% (inactive). Consider `CCCc1ccc(C(=O)[C@@H]2[C@@H](C(C)=O)N3c4ccc(F)cc4C=C[C@@H]3[C@@]23C(=O)Nc2ccccc23)cc1`, for which the inhibition was 7.49% (inactive).

For `O=C(COC(=O)/C(=C/c1cccs1)c1cccs1)NCc1ccccc1Cl`, the inhibition is 56% (active). For the compound `CCc1ccc2c(c1)C(c1ccc([N+](=O)[O-])cc1)=NNC(c1ccccc1)=N2`, the inhibition is 61% (active).

As to `COc1ccc(-n2cnnc2SCC(=O)Nc2cccc([N+](=O)[O-])c2)cc1`, the inhibition is -7.34% (inactive). For the compound `O=C1c2ccccc2C(=O)N1CCC(c1ccccc1)c1ccco1` (stereo unspecified), the inhibition is 15.9% (inactive). Next, `COC(=O)Cc1c(-c2[nH]c3ccccc3c2CC(=O)OC)[nH]c2ccccc12`: 5.62% (inactive). In the case of `CO/N=C/c1ccc(N2CCN(C(=O)c3cccc(Cl)c3)CC2)c([N+](=O)[O-])c1`, the inhibition was -0.58% (inactive). Next, `CC(C)(C)C1CCc2c(sc3nc(SCC(N)=O)nc(N)c23)C1` (stereo unspecified): 42.8% (active); `O=C(Nc1cccc2c1CCCC2)c1ccc(F)cc1`: 9.34% (inactive). Next, `O=C(NCCCc1ccccc1)C(=O)c1c[nH]c2ccccc12`: 0.84% (inactive); `CC(=O)c1c(N2CCOCC2)nc(=S)n(Cc2ccccc2)c1C`: -2.2% (inactive); `CCSC(C)CC1C/C(=N/O)c2c(C)noc2C1` (stereo unspecified): -1.06% (inactive).

For the compound `O=C(CSc1nc2ccccc2[nH]1)N/N=C/C=C\c1ccccc1[N+](=O)[O-]`, the inhibition is 7.51% (inactive). As for `Cc1c(Cl)c([N+](=O)[O-])nn1CCCC(=O)Nc1cc(Cl)ccc1Cl`, the inhibition is 63.1% (active). For `Cc1nc(SCC(=O)N2CCc3ccccc3C2)c2c(C)c(C)sc2n1`, the inhibition is 71.6% (active).

As for `O=c1cc(C(F)(F)F)[nH]c(=O)n1C1CCCCC1`, the inhibition is -7.77% (inactive). Take `COc1ccc(/C=C2\CCc3ccccc3C2=O)c(OC)c1OC`: the inhibition is 41.9% (active). Next, `Fc1ccccc1N=C1Nc2cccc3cccc1c23`: -6.86% (inactive). Take `COc1ccc(N(CC(=O)Nc2ccc(C)cc2C)S(=O)(=O)c2ccccc2[N+](=O)[O-])c(OC)c1`: the inhibition was -12.7% (inactive).

As for `Cc1cc(C)nc(SCc2ccccc2C#N)n1`, the inhibition is 4.39% (inactive). Turning to `O=[N+]([O-])/C=C/c1ccc2c(ccn2Cc2ccccc2)c1`, the inhibition is 5.14% (inactive). As for `COc1cccc(N2C(=O)CN(Cc3ccccc3)C2=S)c1`, the inhibition is 25.8% (inactive). For `COc1ccc(Br)cc1C(=O)Nc1cccc(C)c1C`, the inhibition was 7.75% (inactive). As for `COC(=O)c1c(NC(=O)C2CC(C)=C(C)CC2C(=O)O)sc2c1CCCCC2` (stereo unspecified), the inhibition is 70.5% (active). `COc1ccc(NC(=O)CNc2cc(S(=O)(=O)N3CCOCC3)ccc2N2CCOCC2)c(OC)c1`: the inhibition was -0.66% (inactive). Then `N#Cc1c(NC(=O)C2CC(Cl)=CCC2C(=O)O)sc2c1CCCCC2` (stereo unspecified), with -4.77% (inactive); and `CC12c3ccccc3C(c3ccccc31)C1C(=O)N(Cc3cccnc3)C(=O)C12` (stereo unspecified), with -4.51% (inactive); and `COc1ccc(NC(=O)COc2ccc(C(=O)c3ccc(F)cc3)cc2)cc1S(N)(=O)=O`, with 97.7% (active). Next, `CCN1CCN(C(=O)c2ccc(CN(c3ccc(C)c(C)c3)S(C)(=O)=O)cc2)CC1`: -3.29% (inactive); `O=C(CN(C(=O)c1csnn1)c1cccc(Cl)c1)NC1CCCC1`: 5.82% (inactive). As to `O=C(Nc1cccc(F)c1)NC1CCCc2ccccc21` (stereo unspecified), the inhibition was 72.2% (active). Next, `CN(CC(=O)Nc1cccc(F)c1)C(=O)C1CC(=O)N(CCc2ccccc2)C1` (stereo unspecified): -5.48% (inactive); `CC1CCN(Cc2nc3c(c(=O)n(C)c(=O)n3C)n2CCc2ccccc2)CC1`: -1.37% (inactive). With `COc1ccc(C(=O)CC(=O)c2ccc(C)cc2)c(O)c1`, the inhibition is 1.97% (inactive).

For the compound `COc1ccc(NC(=O)CC2SC(N3CCCCC3)=NC2=O)cc1OC` (stereo unspecified), the inhibition was -1.9% (inactive).

`O=C(NCc1cccc(CNC(=O)Nc2cccc(O)c2)c1)Nc1cccc(O)c1`: the inhibition was 27.4% (inactive).

Turning to `O=C(/C=C/c1ccc(Cl)cc1)N1CCN(c2ccccc2[N+](=O)[O-])CC1`, the inhibition is 41.9% (active). Turning to `O=C(c1cc(-c2cccc(O)c2)on1)N1CCc2ccccc2C1`, the inhibition was 35.8% (inactive).
